PubChem BioAssay (NCI)
This is part of a sample that, as a whole, favours compounds with a hit. Of some 83,000 tested, about 20% had one in any assay.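 Single-concentration screen, 48 h exposure, 96-well plates. Endpoint: percent growth. Below 10 = active.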 Activity calls are given as the source filed them.

What was measured:
Assay in all cases: NCI-60 one-dose screen, 48 h (100 = growth as untreated, 0 = no growth, -100 = all killed)
Details in all cases: 10 µM unless noted
NCI-H23 lung = tested on: NCI-H23 lung
NCI-H226 lung = tested on: NCI-H226 lung
NCI-H460 lung = tested on: NCI-H460 lung
HOP-92 NSCLC = tested on: HOP-92 NSCLC
NCI-H522 lung = tested on: NCI-H522 lung
A549/ATCC NSCLC = tested on: A549/ATCC NSCLC
786-0 renal = tested on: 786-0 renal
DU-145 prostate = tested on: DU-145 prostate
K-562 leukemia = tested on: K-562 leukemia
MALME-3M melanoma = tested on: MALME-3M melanoma
MDA-MB-231 breast = tested on: MDA-MB-231 breast
RXF 393 renal = tested on: RXF 393 renal
SF-268 CNS = tested on: SF-268 CNS
SF-295 CNS = tested on: SF-295 CNS
SF-539 CNS = tested on: SF-539 CNS
UACC-257 melanoma = tested on: UACC-257 melanoma
M14 melanoma = tested on: M14 melanoma
HOP-62 NSCLC = tested on: HOP-62 NSCLC
COLO 205 colon = tested on: COLO 205 colon

Measured: growth

COc1ccc(-c2cc(-c3cc(OC)ccc3OC)[nH]c(=O)c2C#N)cc1
inactive: NCI-H23 lung 64.3% | NCI-H226 lung 69.5% | NCI-H460 lung 32.4% | HOP-92 NSCLC 55.3% | NCI-H522 lung 16.7% | A549/ATCC NSCLC 46.3% | 786-0 renal 63.5% | DU-145 prostate 74.2% | K-562 leukemia 25.4% | MALME-3M melanoma 52.4% | MDA-MB-231 breast 55.4% | RXF 393 renal 71.1% | SF-268 CNS 60.3% | SF-295 CNS 31% | SF-539 CNS 50.3% | UACC-257 melanoma 59.3% | M14 melanoma 29.1%

CCCCN1CCN(c2ccc3nc(-c4ccc5nc(-c6cc(OC)c(OC)c(OC)c6)[nH]c5c4)[nH]c3c2)CC1
active: RXF 393 renal -43.4%
inactive: NCI-H23 lung 82.9% | NCI-H226 lung 77.6% | NCI-H460 lung 83% | HOP-92 NSCLC 49.9% | NCI-H522 lung 52.8% | A549/ATCC NSCLC 105% | 786-0 renal 50.6% | DU-145 prostate 91.6% | K-562 leukemia 30.8% | MALME-3M melanoma 21.1% | MDA-MB-231 breast 78.9% | SF-268 CNS 71.8% | SF-295 CNS 58.6% | SF-539 CNS 61.1% | UACC-257 melanoma 87.9% | M14 melanoma 59%

CNC(=O)c1cc(Oc2ccc3nc(Nc4cc(Cl)cc(Cl)c4)ccc3c2)ccn1
inactive: NCI-H23 lung 70.6% | NCI-H226 lung 81.9% | NCI-H460 lung 66.9% | NCI-H522 lung 29.6% | A549/ATCC NSCLC 49.3% | 786-0 renal 82.6% | DU-145 prostate 78% | K-562 leukemia 19.1% | MALME-3M melanoma 64.7% | MDA-MB-231 breast 34.6% | RXF 393 renal 92.4% | SF-268 CNS 59.8% | SF-295 CNS 47.1% | SF-539 CNS 75.3% | UACC-257 melanoma 53.2% | M14 melanoma 38.5%

COc1ccc(/C=C2\COc3ccc(O)cc3C2=O)c(OC)c1
inactive: NCI-H23 lung 83.4% | NCI-H226 lung 104% | HOP-62 NSCLC 56.3% | NCI-H460 lung 40.6% | HOP-92 NSCLC 79.5% | NCI-H522 lung 39.1% | A549/ATCC NSCLC 51.6% | 786-0 renal 91.2% | COLO 205 colon 108% | DU-145 prostate 65.8% | K-562 leukemia 12.4% | MALME-3M melanoma 60.9% | MDA-MB-231 breast 60.9% | SF-268 CNS 70.2% | SF-295 CNS 80.1% | SF-539 CNS 57.5% | UACC-257 melanoma 74.8%
